Assay results published in PubChem BioAssay (EPA / NIEHS).
Several values for one entry are separate records, joined by “and”; a condition that tells them apart may be missing. Identical values can stand only once. Inconclusive results are not listed. Activity calls are given as the source filed them. How the source made its calls, unless noted: active means hit-call score of the fitted dose curve at least 0.9, where 1 is the maximum; inconclusive means response in the unintended direction; inactive means score below 0.9.

Key:
[1] = system: zebrafish Estrogen Receptor (ER2a), gene 317734; assay: ATG_zfER2a_XSP2: Attagene TRANS-FACTORIAL Multi-Species (XSP2) HepG2 Assay for zebrafish Estrogen Receptor (ER2a) (AID 2283818);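 further: hits raise reporter mRNA so AC50 reflects activation of zebrafish ER2a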
How it was run: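 HepG2 cells transiently transfected with GAL4-UAS reporter units and chimeric zebrafish ER2a-Gal4, exposed 24 h; medium contains 3 nM 6-alpha-fluorotestosterone and 1.5 nM norgestrel. Reporter mRNA quantified by RT-PCR, HpaI digestion, capillary electrophoresis; gain versus DMSO.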

[2] = system: frog Estrogen Receptor (ER), gene 398734; assay: ATG_frER1_XSP2: Attagene TRANS-FACTORIAL Multi-Species (XSP2) HepG2 Assay for frog Estrogen Receptor (ER) (AID 2283821);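 further: hits raise reporter mRNA above DMSO baseline so potency means agonist or activator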
How it was run: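 HepG2 cells transiently transfected with GAL4-UAS reporter units expressing a chimeric frog ER-Gal4 protein; 24 h exposure. Reporter mRNA quantified by RT-PCR, fluorescent labelling and capillary electrophoresis; gain of signal fitted against DMSO baseline.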

[3] = system: zebrafish Estrogen Receptor (ER2b), gene 317733; assay: ATG_zfER2b_XSP2: Attagene TRANS-FACTORIAL Multi-Species (XSP2) HepG2 Assay for zebrafish Estrogen Receptor (ER2b) (AID 2283823);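 further: fitted upward as reporter gain over DMSO so potency reflects activation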
How it was run: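 Read-out: fluorescent reporter mRNA, measured by RT-PCR then capillary electrophoresis after HpaI digestion. HepG2 cells carried transiently transfected multi-reporter TRANS constructs (NR-Gal4 chimeras); 24 h chemical exposure; activity scored upward versus DMSO control.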

[4] = system: frog Estrogen Receptor (ER2), gene 100174814; assay: ATG_frER2_XSP2: Attagene TRANS-FACTORIAL Multi-Species (XSP2) HepG2 Assay for frog Estrogen Receptor (ER2) (AID 2283828)
How it was run: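 HepG2 cells transiently transfected with multiplexed GAL4-UAS reporter units expressing chimeric frog ER2–Gal4 protein; reporter mRNA measured 24 h after chemical dosing by RT-PCR, fluorescent labeling and capillary electrophoresis. Gain-of-signal fitted relative to DMSO baseline.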

[5] = system: turtle Thyroid Hormone Receptor, alpha (TRa), gene 101949057; assay: ATG_trTRa_XSP2: Attagene TRANS-FACTORIAL Multi-Species (XSP1) HepG2 Assay for turtle Thyroid Hormone Receptor, alpha (TRa) (AID 2283834);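 further: hits raise reporter mRNA over the DMSO baseline so AC50 marks activators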
How it was run: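 HepG2 cells transiently transfected with multiplexed GAL4-UAS reporter units expressing chimeric NR-Gal4 proteins were dosed for 24 hours. Reporter mRNA was quantified by RT-PCR with 6-FAM labelling and capillary electrophoresis, gain of signal scored against DMSO.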

[6] = ATG_M_61_XSP2: Attagene TRANS-FACTORIAL Multi-Species (XSP2) HepG2 Assay for M61 Transcription Factor (Internal Marker) (AID 2283835; active means hit-call score of the fitted dose curve at least 0.9, where 1 is the maximum; inactive means score below 0.9;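 further: active means a rise in signal above the DMSO baseline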)
How it was run: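 HepG2 cells transiently transfected with multiple GAL4-UAS reporter units; reporter mRNA measured 24 h after dosing by RT-PCR, fluorescent labelling and capillary electrophoresis. Medium contained 3 nM 6-alpha-fluorotestosterone and 1.5 nM norgestrel; internal marker, DMSO baseline.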

[7] = molecular target: zebrafish Thyroid Hormone Receptor beta (TRb), thrb (gene 30607) (UniProt Q9PVE4); assay: ATG_zfTRb_XSP2: Attagene TRANS-FACTORIAL Multi-Species (XSP1) HepG2 Assay for zebrafish Thyroid Hormone Receptor beta (TRb) (AID 2283836);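 on AC50: potency for induction of reporter signal above DMSO so agonist direction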
How it was run: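 HepG2 cells transiently transfected with chimeric zebrafish TRb-GAL4 reporter units, dosed 24 h with 3 nM 6-alpha-fluorotestosterone and 1.5 nM norgestrel present. Reporter mRNA quantified by RT-PCR and capillary electrophoresis; gain fitted against DMSO.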

[8] = system: chicken Androgen Receptor (AR), gene 422165; assay: ATG_chAR_XSP2: Attagene TRANS-FACTORIAL Multi-Species (XSP2) HepG2 Assay for chicken Androgen Receptor (AR) (AID 2283819);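 further: hits raise reporter mRNA above DMSO so potency is for activation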
How it was run: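 HepG2 cells transiently transfected with chicken AR–GAL4 chimeric reporter constructs, stimulated with 3 nM 6-alpha-fluorotestosterone plus 1.5 nM norgestrel, dosed 24 h. Reporter mRNA quantified by RT-PCR and capillary electrophoresis; gain of signal fitted versus DMSO.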

[9] = system: frog Androgen Receptor (AR), gene 399456; assay: ATG_frAR_XSP2: Attagene TRANS-FACTORIAL Multi-Species (XSP2) HepG2 Assay for frog Androgen Receptor (AR) (AID 2283824);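 further: actives raise reporter signal above DMSO so AC50 reflects agonist-like induction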
How it was run: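 HepG2 cells transiently transfected with GAL4-UAS reporter units and frog (Xenopus laevis) AR-Gal4 chimera; reporter mRNA measured 24 h after dosing by RT-PCR and capillary electrophoresis. Gain of signal fitted relative to DMSO baseline.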

[10] = system: zebrafish Androgen Receptor (AR), gene 100005148; assay: ATG_zfAR_XSP2: Attagene TRANS-FACTORIAL Multi-Species (XSP2) HepG2 Assay for zebrafish Androgen Receptor (AR) (AID 2283825);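 further: hits raise reporter mRNA above DMSO so AC50 reflects agonist-type gain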
How it was run: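 Zebrafish AR–GAL4 chimera transiently expressed with GAL4-UAS reporter in HepG2 cells, co-stimulated with 3 nM 6-alpha-fluorotestosterone and 1.5 nM norgestrel; 24 h dosing, reporter mRNA read by RT-PCR/capillary electrophoresis versus DMSO.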

[11] = molecular target: mouse Peroxisome Proliferator-activated Receptor gamma (PPARg), Pparg (gene 19016) (UniProt P37238); assay: ATG_mPPARg_XSP2: Attagene TRANS-FACTORIAL Multi-Species (XSP2) HepG2 Assay for mouse Peroxisome Proliferator-activated Receptor gamma (PPARg) (AID 2283830);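 further: hits are gains in reporter mRNA above DMSO so AC50 marks activation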
How it was run: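 HepG2 cells transiently transfected with GAL4-UAS reporter units for chimeric NR-Gal4 proteins including mouse PPARg, exposed 24 h; medium contained 3 nM 6-alpha-fluorotestosterone and 1.5 nM norgestrel. Reporter mRNA quantified by RT-PCR, HpaI digestion and capillary electrophoresis, vs DMSO.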

[12] = molecular target: zebrafish Thyroid Hormone Receptor alpha (TRa), thraa (gene 30670) (UniProt Q98867); assay: ATG_zfTRa_XSP2: Attagene TRANS-FACTORIAL Multi-Species (XSP1) HepG2 Assay for zebrafish Thyroid Hormone Receptor alpha (TRa) (AID 2283832);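 further: actives raise zebrafish TRa-Gal4 reporter transcript above DMSO baseline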
How it was run: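 HepG2 transiently transfected with GAL4-UAS reporter units and chimeric zebrafish TRa-Gal4; reporter mRNA quantified after 24 h dosing by RT-PCR, HpaI digestion and capillary electrophoresis fluorescence. Gain of signal vs DMSO; XSP2 medium contains 3 nM 6-alpha-fluorotestosterone, 1.5 nM norgestrel.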

[13] = system: zebrafish Peroxisome Proliferator-activated Receptor gamma (PPARg), gene 557037; assay: ATG_zfPPARg_XSP2: Attagene TRANS-FACTORIAL Multi-Species (XSP2) HepG2 Assay for zebrafish Peroxisome Proliferator-activated Receptor gamma (PPARg) (AID 2283833);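 further: actives increase reporter signal over DMSO so AC50 reflects activation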
How it was run: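 HepG2 cells transiently transfected with GAL4-UAS reporter units expressing a zebrafish PPARg–GAL4 chimera; compound exposure 24 h. Reporter mRNA quantified by RT-PCR with fluorescent labelling and capillary electrophoresis; gain of signal fitted relative to DMSO baseline.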

[14] = molecular target: frog Thyroid hormone Receptor alpha (TRa), thra-a (gene 397942) (UniProt P15204); assay: ATG_frTRa_XSP2: Attagene TRANS-FACTORIAL Multi-Species (XSP2) HepG2 Assay for frog Thyroid hormone Receptor alpha (TRa) (AID 2283839);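 on AC50: AC50 reflects induction of frog TRa-driven reporter mRNA above DMSO baseline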
How it was run: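 HepG2 cells transiently transfected with multiplexed GAL4-UAS reporter units expressing chimeric frog TRα-Gal4; reporter mRNA read 24 h after dosing by RT-PCR, FAM-labelled primer extension, HpaI digest and capillary electrophoresis. Gain of signal fitted versus DMSO.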

[15] = molecular target: Peroxisome proliferator-activated receptor gamma (Homo sapiens) (UniProt P37231); assay: ATG_hPPARg_XSP2: Attagene TRANS-FACTORIAL Multi-Species (XSP2) HepG2 Assay for human Peroxisome Proliferator-activated Receptor gamma (PPARg) (AID 2283829);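 further: actives raise reporter mRNA above DMSO so AC50 reflects PPARg activation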
How it was run: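 HepG2 cells transiently transfected with multiplexed GAL4-UAS reporter units for chimeric NR-Gal4 receptors, dosed 24 h. Reporter mRNA quantified by RT-PCR, 6-FAM labeling, HpaI digestion and capillary electrophoresis; gain-of-signal fitted against DMSO baseline.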

[16] = molecular target: Nuclear receptor subfamily 1 group I member 2 (Mus musculus) (UniProt O54915); assay: ATG_mPXR_XSP2: Attagene TRANS-FACTORIAL Multi-Species (XSP1) HepG2 Assay for mouse Pregnane X Receptor (PXR) (AID 2283831)
How it was run: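 HepG2 cells transiently transfected with GAL4-UAS reporter units expressing chimeric NR-GAL4 proteins; reporter mRNA measured 24 h after dosing by RT-PCR with 6-FAM labelling and capillary electrophoresis, gain of signal relative to DMSO.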

[17] = ATG_XTT_Cytotoxicity_XSP2: Cytotoxicity Assessment in the Attagene TRANS-FACTORIAL Multi-Species (XSP2) HepG2 Assay (AID 2283837)
How it was run: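 HepG2 cells, transiently transfected with multiple reporter constructs, exposed to chemical for 24 h. Cell number assessed with XTT fluorescence read-out; loss of signal fitted relative to DMSO.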

[18] = molecular target: human Thyroid hormone Receptor alpha (TRa), THRA (gene 7067) (UniProt P10827); assay: ATG_hTRa_XSP2: Attagene TRANS-FACTORIAL Multi-Species (XSP2) HepG2 Assay for human Thyroid hormone Receptor alpha (TRa) (AID 2283838)
How it was run: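 HepG2 cells were transiently transfected with GAL4-UAS reporter units for chimeric human TRa-Gal4 and dosed for 24 hours, with 3 nM 6-alpha-fluorotestosterone and 1.5 nM norgestrel present. Reporter mRNA was quantified by RT-PCR, FAM labelling and capillary electrophoresis, with gain of signal fitted versus DMSO.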

[19] = molecular target: human Thyroid hormone Receptor beta (TRb), THRB (gene 7068) (UniProt P10828); assay: ATG_hTRb_XSP2: Attagene TRANS-FACTORIAL Multi-Species (XSP2) HepG2 Assay for human Thyroid hormone Receptor beta (TRb) (AID 2283840);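 further: actives raise reporter mRNA so potency reflects agonist-like gain of signal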
How it was run: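 HepG2 cells were transiently transfected with GAL4-UAS multiplexed reporter units expressing chimeric NR-Gal4 proteins, dosed 24 h; reporter mRNA was quantified by RT-PCR, fluorescent labeling, HpaI digestion and capillary electrophoresis, fitted for gain of signal versus DMSO.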

Measured: AC50

zebrafish Thyroid Hormone Receptor beta (TRb), thrb (gene 30607), sequence (Q9PVE4 whole entry, looked up, the tested form may be a part): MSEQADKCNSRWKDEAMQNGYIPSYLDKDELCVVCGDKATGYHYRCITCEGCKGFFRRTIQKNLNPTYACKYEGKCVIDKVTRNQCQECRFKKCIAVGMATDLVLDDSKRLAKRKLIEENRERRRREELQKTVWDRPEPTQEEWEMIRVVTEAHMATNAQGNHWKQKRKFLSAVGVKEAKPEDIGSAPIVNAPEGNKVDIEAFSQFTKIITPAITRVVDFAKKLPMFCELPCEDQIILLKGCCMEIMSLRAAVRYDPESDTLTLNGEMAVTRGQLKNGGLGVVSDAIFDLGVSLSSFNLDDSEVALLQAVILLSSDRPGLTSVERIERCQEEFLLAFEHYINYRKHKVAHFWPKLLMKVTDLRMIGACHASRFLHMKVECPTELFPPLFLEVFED
frog Thyroid hormone Receptor alpha (TRa), thra-a (gene 397942), sequence (P15204 whole entry, looked up, the tested form may be a part): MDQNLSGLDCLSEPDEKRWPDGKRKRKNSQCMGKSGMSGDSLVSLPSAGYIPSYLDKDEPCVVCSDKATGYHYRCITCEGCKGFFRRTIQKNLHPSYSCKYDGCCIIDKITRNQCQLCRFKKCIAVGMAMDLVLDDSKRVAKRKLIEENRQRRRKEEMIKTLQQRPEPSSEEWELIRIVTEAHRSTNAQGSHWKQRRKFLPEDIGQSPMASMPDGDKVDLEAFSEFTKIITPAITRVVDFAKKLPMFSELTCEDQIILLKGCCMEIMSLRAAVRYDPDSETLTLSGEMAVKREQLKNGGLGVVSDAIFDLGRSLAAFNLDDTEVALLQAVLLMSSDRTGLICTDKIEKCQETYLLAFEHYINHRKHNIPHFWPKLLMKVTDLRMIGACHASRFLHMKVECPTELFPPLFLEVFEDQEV
human Thyroid hormone Receptor beta (TRb), THRB (gene 7068), sequence (P10828 whole entry, looked up, the tested form may be a part): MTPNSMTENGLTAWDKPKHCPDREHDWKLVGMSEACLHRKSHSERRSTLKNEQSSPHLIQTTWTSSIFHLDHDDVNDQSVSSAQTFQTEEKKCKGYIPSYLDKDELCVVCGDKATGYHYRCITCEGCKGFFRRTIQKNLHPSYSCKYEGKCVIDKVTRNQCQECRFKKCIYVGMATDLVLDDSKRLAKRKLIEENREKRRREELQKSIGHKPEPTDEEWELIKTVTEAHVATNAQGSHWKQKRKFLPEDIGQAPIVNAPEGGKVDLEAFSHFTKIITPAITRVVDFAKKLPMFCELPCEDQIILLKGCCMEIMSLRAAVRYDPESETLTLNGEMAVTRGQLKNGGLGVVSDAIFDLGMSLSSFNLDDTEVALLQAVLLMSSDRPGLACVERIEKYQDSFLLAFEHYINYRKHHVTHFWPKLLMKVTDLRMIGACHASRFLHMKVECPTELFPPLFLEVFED
mouse Peroxisome Proliferator-activated Receptor gamma (PPARg), Pparg (gene 19016), sequence (P37238 whole entry, looked up, the tested form may be a part): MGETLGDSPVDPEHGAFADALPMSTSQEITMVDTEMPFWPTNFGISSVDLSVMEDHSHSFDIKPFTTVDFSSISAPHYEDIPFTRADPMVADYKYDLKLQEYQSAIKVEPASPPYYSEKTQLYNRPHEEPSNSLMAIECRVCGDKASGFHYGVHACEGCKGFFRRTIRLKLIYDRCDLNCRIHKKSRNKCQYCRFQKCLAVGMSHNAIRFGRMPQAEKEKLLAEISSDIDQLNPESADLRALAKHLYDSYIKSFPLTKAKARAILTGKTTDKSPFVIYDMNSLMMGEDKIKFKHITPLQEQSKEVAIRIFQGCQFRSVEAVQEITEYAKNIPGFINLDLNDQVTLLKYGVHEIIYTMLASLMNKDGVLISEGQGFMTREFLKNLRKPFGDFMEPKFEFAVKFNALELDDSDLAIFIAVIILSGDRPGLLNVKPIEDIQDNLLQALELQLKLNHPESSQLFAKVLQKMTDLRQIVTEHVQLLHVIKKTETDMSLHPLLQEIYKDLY
zebrafish Thyroid Hormone Receptor alpha (TRa), thraa (gene 30670), sequence (Q98867 whole entry, looked up, the tested form may be a part): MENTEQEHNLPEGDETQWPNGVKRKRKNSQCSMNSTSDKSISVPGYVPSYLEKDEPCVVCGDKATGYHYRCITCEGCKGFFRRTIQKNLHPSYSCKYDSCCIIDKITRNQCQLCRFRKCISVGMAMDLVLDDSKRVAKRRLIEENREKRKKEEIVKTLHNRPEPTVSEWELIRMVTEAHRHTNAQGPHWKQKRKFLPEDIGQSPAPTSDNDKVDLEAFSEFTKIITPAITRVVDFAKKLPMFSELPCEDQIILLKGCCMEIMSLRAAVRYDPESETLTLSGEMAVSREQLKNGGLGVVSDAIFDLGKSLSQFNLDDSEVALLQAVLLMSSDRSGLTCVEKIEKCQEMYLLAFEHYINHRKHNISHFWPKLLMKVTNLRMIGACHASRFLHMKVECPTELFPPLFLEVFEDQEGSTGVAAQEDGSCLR
Nuclear receptor subfamily 1 group I member 2 (Mus musculus), sequence (O54915 whole entry, looked up, the tested form may be a part): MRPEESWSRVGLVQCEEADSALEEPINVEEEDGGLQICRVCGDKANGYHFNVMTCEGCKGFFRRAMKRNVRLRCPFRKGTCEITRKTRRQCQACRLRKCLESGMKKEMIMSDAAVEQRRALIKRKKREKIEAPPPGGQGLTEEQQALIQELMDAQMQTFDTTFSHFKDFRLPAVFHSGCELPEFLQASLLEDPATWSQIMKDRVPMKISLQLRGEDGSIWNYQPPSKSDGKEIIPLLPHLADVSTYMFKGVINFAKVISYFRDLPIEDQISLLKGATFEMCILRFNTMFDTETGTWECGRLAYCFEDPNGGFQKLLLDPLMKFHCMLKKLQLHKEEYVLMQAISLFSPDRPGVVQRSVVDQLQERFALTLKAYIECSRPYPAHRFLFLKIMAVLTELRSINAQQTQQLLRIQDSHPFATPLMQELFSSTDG
human Thyroid hormone Receptor alpha (TRa), THRA (gene 7067), sequence (P10827 whole entry, looked up, the tested form may be a part): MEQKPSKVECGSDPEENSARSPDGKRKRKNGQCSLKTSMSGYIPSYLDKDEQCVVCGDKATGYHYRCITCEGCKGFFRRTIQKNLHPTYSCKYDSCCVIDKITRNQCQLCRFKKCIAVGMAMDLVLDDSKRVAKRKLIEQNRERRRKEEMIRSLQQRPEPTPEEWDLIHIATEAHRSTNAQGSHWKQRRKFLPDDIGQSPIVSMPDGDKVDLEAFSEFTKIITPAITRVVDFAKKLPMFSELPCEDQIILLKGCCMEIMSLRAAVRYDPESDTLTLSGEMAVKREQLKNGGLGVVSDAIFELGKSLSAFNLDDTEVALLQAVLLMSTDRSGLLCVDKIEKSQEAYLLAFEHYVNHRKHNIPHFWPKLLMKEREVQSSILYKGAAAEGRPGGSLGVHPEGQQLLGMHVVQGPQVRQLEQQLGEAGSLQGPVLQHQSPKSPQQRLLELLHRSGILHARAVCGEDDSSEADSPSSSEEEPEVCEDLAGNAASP
Peroxisome proliferator-activated receptor gamma (Homo sapiens), sequence (P37231 whole entry, looked up, the tested form may be a part): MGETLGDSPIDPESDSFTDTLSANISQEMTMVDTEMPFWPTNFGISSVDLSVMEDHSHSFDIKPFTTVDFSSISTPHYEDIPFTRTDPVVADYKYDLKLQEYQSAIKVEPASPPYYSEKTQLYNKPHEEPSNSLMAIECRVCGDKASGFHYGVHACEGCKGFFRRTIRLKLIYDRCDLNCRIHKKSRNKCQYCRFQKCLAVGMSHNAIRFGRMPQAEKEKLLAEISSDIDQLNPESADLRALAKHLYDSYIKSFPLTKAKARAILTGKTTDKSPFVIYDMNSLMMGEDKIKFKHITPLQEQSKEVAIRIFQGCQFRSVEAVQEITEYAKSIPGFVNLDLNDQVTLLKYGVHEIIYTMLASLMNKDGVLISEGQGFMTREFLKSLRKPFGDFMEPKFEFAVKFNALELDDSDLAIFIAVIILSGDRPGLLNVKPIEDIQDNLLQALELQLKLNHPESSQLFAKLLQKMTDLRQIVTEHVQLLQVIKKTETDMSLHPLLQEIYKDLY

CC/C(=C(/CC)c1ccc(O)cc1)c1ccc(O)cc1
active: [1] 0.243 nM | [2] 0.213 nM | [3] 0.468 nM | [4] 0.41 nM
inactive: [5] | [6] | [7]

O=C(O)Cc1cc(I)c(Oc2ccc(O)c(I)c2)c(I)c1
active: [11] 1 µM and 390 nM | [12] 6.02 nM | [5] 3.28 nM | [7] 0.504 nM and 5.79 nM | [14] 0.519 nM and 0.826 nM
not listed: [15] | [16] | [17] | [18] | [19]
inactive: all other assays above

O=c1c(-c2ccc(O)cc2)coc2cc(O)cc(O)c12
active: [1] 41.6 nM and 4.15 nM | [2] 126 nM and 17.4 nM | [3] 366 nM and 55.1 nM | [4] 174 nM and 6.08 nM
not listed: [8] | [9] | [11]
inactive: all other assays above
